{"source": "PubChem BioAssay AID1509", "about": "(The Scripps Research Institute Molecular Screening Center, 2009)", "note": "Among all 220,000 compounds or so, about 770 (0.35%) were called active. Shown is part of a subset that was picked to be rich in actives. Unmarked numbers belong to inactive results. Rule as the data show it: active = activation above about 11%; inactive = the rest."}
{"target": "Sphingosine 1-phosphate receptor 4 (Homo sapiens) (UniProt O95977)", "sequence (O95977 whole entry, looked up)": "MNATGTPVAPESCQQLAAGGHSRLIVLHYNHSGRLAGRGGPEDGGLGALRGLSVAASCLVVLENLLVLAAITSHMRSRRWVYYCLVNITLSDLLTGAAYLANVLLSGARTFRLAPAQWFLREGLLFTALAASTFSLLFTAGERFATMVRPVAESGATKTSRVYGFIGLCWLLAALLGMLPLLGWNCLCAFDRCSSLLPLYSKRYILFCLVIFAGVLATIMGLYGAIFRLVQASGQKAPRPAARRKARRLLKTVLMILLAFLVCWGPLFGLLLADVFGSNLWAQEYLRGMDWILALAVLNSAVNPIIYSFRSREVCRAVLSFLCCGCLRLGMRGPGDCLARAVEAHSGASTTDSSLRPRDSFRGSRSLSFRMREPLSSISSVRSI", "test": "S1P4 receptor agonists, primary screen, cell-based (AID 1509);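 also: 0% = DMSO vehicle and 100% = reference agonist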", "conditions": "S1P4-expressing cell line, agonist reporter assay; at 4.98 µM; hits give high values"}
{"smiles": "Cc1c(C(=O)Nc2cccc(-c3nnc4n3CCCCC4)c2)oc2ccccc12", "activation": "2.38%"}
{"smiles": "COc1ccc(CCNC(=O)C(Sc2ccccn2)c2ccccc2)cc1OC", "note": "(stereo not drawn)", "activation": "-2.85%"}
{"smiles": "CC(=O)Nc1ccccc1NC(=O)c1cc(C)cc(C)c1", "activation": "52.2% (active)"}
{"smiles": "CSc1sc(C(=O)NNC(=O)c2ccc(Cl)cc2)c2c1C=CCC2", "activation": "13.5% (active)"}
{"smiles": "CCC(=O)Oc1cccc(C(=O)Nc2ccc(-c3nnc(-c4ccco4)o3)cc2)c1", "activation": "1.45%"}
{"smiles": "COc1ccc(CCNC(=O)COC(=O)Cc2cc(OC)c(OC)c(OC)c2)cc1", "activation": "-1.28%"}
{"smiles": "O=C1COc2ccc(C(=O)COC(=O)C3CC(O)CN3S(=O)(=O)c3ccc(Cl)cc3)cc2N1", "note": "(stereo not drawn)", "activation": "1.17%"}
{"smiles": "O=C(COC(=O)c1ccco1)NCc1ccc(Cl)cc1", "activation": "0.62%"}
{"smiles": "CCOc1cnc(-c2c(-c3ccccc3Cl)noc2C)o1", "activation": "0.62%"}
{"smiles": "Cc1c(NC(=O)Nc2ccccc2)cccc1[N+](=O)[O-]", "activation": "1.03%"}
{"smiles": "CC1CCCC(NC(=O)COC(=O)[C@@H]2CC(O)CN2S(=O)(=O)c2ccc3c(c2)OCCO3)C1C", "note": "(stereo partly drawn)", "activation": "194% (active)"}
{"smiles": "Cc1ccc(NC(=O)CC2C(=O)N(Cc3ccccc3)C(=S)N2NC(=O)c2cccc(F)c2)c(C)c1", "note": "(stereo not drawn)", "activation": "2.02%"}
{"smiles": "O=C(Nc1nnc(SCc2c(Cl)cccc2Cl)s1)c1cccc([N+](=O)[O-])c1", "activation": "1.12%"}
{"smiles": "N/C(=N\\OC(=O)c1ccc2c(c1)OCO2)c1ccc(Br)cc1", "activation": "-1.54%"}
{"smiles": "O=C(O)/C=C/C(=O)NNc1ccc([N+](=O)[O-])cc1", "activation": "-0.64%"}
{"smiles": "COc1ccccc1C1CC(=O)n2c(nc(-c3ccccc3)c2-c2ccccc2)S1", "note": "(stereo not drawn)", "activation": "-1.26%"}
{"smiles": "CC1(C)CC(=O)c2c(n(S(=O)(=O)c3ccccc3)c3ccc(NS(=O)(=O)c4ccccc4)cc23)C1", "activation": "-0.65%"}
{"smiles": "COc1ccccc1CNC(=O)CNC(=O)c1cn(-c2ccccc2OC)c(=O)c2ccccc12", "activation": "16.9% (active)"}
{"smiles": "N#Cc1c(NC(=O)C2CC(Cl)=CCC2C(=O)O)sc2c1CCCCC2", "note": "(stereo not drawn)", "activation": "0.41%"}
{"smiles": "CCC(C)(C)NC(=O)C1c2ccccc2Oc2ccccc21", "activation": "0.03%"}
{"smiles": "Cc1ccc(CSc2nnc(-c3cnccn3)n2C)cc1", "activation": "-0.85%"}
{"smiles": "COc1cc(/C=C/C(=O)OCC(=O)Nc2cccc(Oc3ccccc3)c2)ccc1O", "activation": "0.15%"}
{"smiles": "COc1ccc(-c2cn3ccc(C)cc3n2)cc1", "activation": "0.65%"}
{"smiles": "O=C(CSc1nnc(C2CC2)n1Cc1ccccc1)Nc1cccnc1Cl", "activation": "0.19%"}
{"smiles": "CN(C)S(=O)(=O)c1cc(NC(=O)CN2C(=O)NC3(CCCc4ccccc43)C2=O)ccc1Cl", "note": "(stereo not drawn)", "activation": "0.63%"}
{"smiles": "COC(=O)C1=C(C)N(C)C(=O)NC1c1ccc([N+](=O)[O-])o1", "note": "(stereo not drawn)", "activation": "0.41%"}
{"smiles": "COc1ccc(NC(=O)C(=O)NCC(=O)Nc2cccc(C(F)(F)F)c2)cc1", "activation": "0.93%"}
{"smiles": "CCC1=NN2C(=N)/C(=C/c3cc(C)n(-c4ccccc4)c3C)C(=O)N=C2S1", "activation": "-0.01%"}
{"smiles": "Cc1ccc(N2C(=O)C(Cc3ccccc3)NC2=S)cc1", "note": "(stereo not drawn)", "activation": "-4.7%"}
{"smiles": "CCCC(c1nnnn1C(C)(C)C)N1CCN(Cc2ccccc2)CC1", "note": "(stereo not drawn)", "activation": "0.72%"}
{"smiles": "CCc1ccc(Nc2nnc(SCC(=O)c3ccc4c(c3)NC(=O)CO4)s2)cc1", "activation": "1.5%"}
{"smiles": "COc1ccccc1CNC(=O)c1cc(=O)c2ccccc2o1", "activation": "0.7%"}
{"smiles": "O=C(COC(=O)c1ccccc1F)Nc1cc(S(=O)(=O)N2CCOCC2)ccc1N1CCCC1", "activation": "-0.01%"}
{"smiles": "CCCc1nc(SCC(=O)Nc2ccccc2OC)c2c(=O)n(C)c(=O)n(C)c2n1", "activation": "-0.79%"}
{"smiles": "Cc1nn(CC(=O)Nc2ccc(N(C)C)cc2)c(C)c1[N+](=O)[O-]", "activation": "-0.79%"}
{"smiles": "Cc1ccc(NC(=O)N2CCSc3ccccc32)cc1", "activation": "0.59%"}
{"smiles": "Cc1ccccc1N1CCN(Cc2nc(Cc3ccccc3F)no2)CC1", "activation": "0.64%"}
{"smiles": "CCn1c(Cc2ccccc2)nnc1SCC(=O)Nc1ccccc1", "activation": "-2.58%"}
{"smiles": "COc1ccc(C2CC(c3cccs3)=NN2C(=O)CSc2nncs2)cc1OC", "note": "(stereo not drawn)", "activation": "0.18%"}
{"smiles": "Cc1ccc(/C([O-])=C(/C(=S)NCc2ccco2)[n+]2ccccc2)cc1[N+](=O)[O-]", "activation": "0.47%"}
{"smiles": "O=C(COc1cccc2ccccc12)Nc1cc(S(=O)(=O)N2CCOCC2)ccc1N1CCOCC1", "activation": "-0.32%"}
{"smiles": "CC(=O)c1cc(C#N)c(N2CC(C)OC(C)C2)nc1C", "note": "(stereo not drawn)", "activation": "2.12%"}
{"smiles": "CCOC(=O)/C=c1\\s/c(=C\\c2ccc(C#N)cc2)c(=O)n1CC(=O)Nc1cccc(C)c1C", "activation": "-0.03%"}
{"smiles": "Cc1cc2c(cc1C)N(Cc1ccccc1)C1=NCCCN12", "activation": "-0.25%"}
{"smiles": "COc1ccc(C(=O)NN2C(=O)C3C(c4ccccc4)C=CC(c4ccccc4)C3C2=O)cc1", "note": "(stereo not drawn)", "activation": "-0.98%"}
{"smiles": "N#C/C=C(/c1ccc(F)cc1)N1CCOCC1", "activation": "-1.05%"}
{"smiles": "Cc1noc(C)c1COC(=O)COc1ccc(-c2ccccc2)cc1", "activation": "36% (active)"}
{"smiles": "O=C(Nc1ccc(Br)cc1)c1cccc(NC(=O)C2C3CC4OC(=O)C2C4C3)c1", "note": "(stereo not drawn)", "activation": "1.27%"}
{"smiles": "O=[N+]([O-])c1ccc(F)cc1Oc1nc(-c2cccnc2)nc2ccccc12", "activation": "0.24%"}
{"smiles": "c1ccc2c(c1)OCCOCCOCCO2", "activation": "0.22%"}
{"smiles": "CC1CCCC(NC(=O)c2cccc(N3CCCC3=O)c2)C1C", "note": "(stereo not drawn)", "activation": "-1.52%"}
{"smiles": "CN(C)c1nc(-c2cccnc2)nc(-c2ccc(Cl)cc2)c1C#N", "activation": "0.37%"}
{"smiles": "Cc1ccc(SCC(=O)Nc2ccc3c(c2)OCCO3)cc1", "activation": "-0.03%"}
{"smiles": "CCc1ccc(-n2c(=S)sc3c(=O)n(-c4ccccc4OC)c(=S)[nH]c32)cc1", "activation": "1.93%"}
{"smiles": "COc1ccc(C2CC(c3cccs3)=NN2c2ccc(F)cc2)cc1OC", "note": "(stereo not drawn)", "activation": "19.4% (active)"}
{"smiles": "Cc1noc(C)c1COC(=O)Cn1c(C)nc2ccccc21", "activation": "-0.11%"}
{"smiles": "NC(=O)C1=C[C@H](c2csc3ccccc23)C[C@H](OCc2ccc(CO)cc2)O1", "activation": "3.3%"}
{"smiles": "COC(=O)[C@H](CCSC)NC(=O)Nc1ccc(OC)cc1", "activation": "0.47%"}
{"smiles": "Cc1ccc2c(c1)c1ncn(Cc3ccc(F)cc3)c(=O)c1n2C", "activation": "0.67%"}
{"smiles": "CNC(=O)c1[nH]cnc1C(=O)N[C@@H](CC(C)C)C(=O)OC(C)(C)C", "activation": "2.22%"}
{"smiles": "O=C(CCn1c(SCC(=O)c2ccccc2)nc2ccccc2c1=O)NCc1ccc(F)cc1", "activation": "0.31%"}
{"smiles": "CCn1c(N)c(Br)c(=O)[nH]c1=O", "activation": "0.16%"}
{"smiles": "CSCc1ccc(C(=O)Nc2cc(C)cc(C)c2)cc1", "activation": "0.79%"}
{"smiles": "Fc1ccc(Nc2nnns2)cc1", "activation": "1.1%"}
{"smiles": "CC(=O)c1ccc(N2CCN(C(=O)c3ccc4nc[nH]c4c3)CC2)cc1", "activation": "0.76%"}
{"smiles": "CC(C)C(c1nnnn1C(C)(C)C)N1CCN(Cc2cccnc2)CC1", "note": "(stereo not drawn)", "activation": "12.3% (active)"}
{"smiles": "CSc1nc2nc3c(c(=O)n2[nH]1)CCC3", "activation": "-0.27%"}
{"smiles": "NC(=O)c1ccc(-c2csnn2)cc1", "activation": "-0.31%"}
{"smiles": "Cn1c(SCC(=O)N2CCOCC2)nnc1-c1ccc2ncccc2c1", "activation": "1.83%"}
{"smiles": "CC(=O)Nc1ccc(SCC(=O)Nc2ccccc2Oc2ccccc2)cc1", "activation": "13.2% (active)"}
{"smiles": "O=C(c1cc(-c2cccs2)on1)N1CCCCC1", "activation": "0.14%"}
{"smiles": "CCOc1cc(N2CCOCC2)c(OCC)cc1NC(=O)C1=NN(c2cccc(C)c2)C(=O)CC1", "activation": "0.94%"}
{"smiles": "CC1CN(C(=O)c2ccccc2NS(=O)(=O)c2cccc([N+](=O)[O-])c2)CC(C)O1", "note": "(stereo not drawn)", "activation": "1.5%"}
{"smiles": "O=C(Nc1ccc(N2CCOCC2)cc1)c1ccc2c(c1)OCO2", "activation": "1.77%"}
{"smiles": "CC(Oc1ccc(Br)cc1Br)C(=O)NC1CCCC1", "note": "(stereo not drawn)", "activation": "14.4% (active)"}
{"smiles": "NC(=O)c1ccccc1N=Cc1ccc2ccccc2c1", "activation": "0.55%"}
{"smiles": "CCN(CC)CCNC(=O)c1sc2ncn(CC(=O)Nc3ccc(C)c(Cl)c3)c(=O)c2c1C", "activation": "-1.34%"}
{"smiles": "COc1ccc(C2CC(c3cccs3)=NN2c2nc(C)c(C(C)=O)s2)cc1OC", "note": "(stereo not drawn)", "activation": "2.99%"}
{"smiles": "CCOc1ccc(/C(O)=C2\\C(=O)C(=O)N(c3ccc(OC)cc3)C2c2ccccc2[N+](=O)[O-])cc1", "note": "(stereo not drawn)", "activation": "0.81%"}
{"smiles": "O=[N+]([O-])c1cccc(Nc2c3ccccc3nc3ccccc23)c1", "activation": "13.1% (active)"}
{"smiles": "O=C(/C(=C/c1cccc(Cl)c1)c1nc2ccccc2[nH]1)c1ccccc1", "activation": "-0.48%"}
{"smiles": "CC(=O)N1CCC(N(C(=O)Nc2ccc(Cl)cc2)C(C)C)CC1", "activation": "-0.35%"}
{"smiles": "Cc1ccc(C(=O)NC(=S)Nc2ccccc2C)cc1", "activation": "1.14%"}
{"smiles": "O=C(CSc1nncn1-c1cccnc1)N1CCOCC1", "activation": "44.7% (active)"}
{"smiles": "O=C(CCCn1c(SCC(=O)c2ccccc2)nc2ccccc2c1=O)NCC1CCCO1", "note": "(stereo not drawn)", "activation": "0.54%"}
{"smiles": "CC(=O)Nc1ccc(Nc2c([N+](=O)[O-])cc(S(C)(=O)=O)cc2[N+](=O)[O-])cc1", "activation": "-0.76%"}
{"smiles": "O=C(COC(=O)c1ccccc1SCC(=O)NC1CCCCC1)NC1CCCCC1", "activation": "0.41%"}
{"smiles": "O=C(NCc1ccccc1)C1CCCN(c2nc3ccsc3c(=O)s2)C1", "note": "(stereo not drawn)", "activation": "2.93%"}
{"smiles": "CCc1ccc(NC(=O)N[C@H](C(=O)O)C(C)CC)cc1", "note": "(stereo partly drawn)", "activation": "-0.3%"}
{"smiles": "O=C(CCCn1c(SCC(=O)c2ccc(F)cc2)nc2ccccc2c1=O)NCc1ccco1", "activation": "30.4% (active)"}
{"smiles": "N/C(=N\\OC(=O)c1ccc([N+](=O)[O-])cc1)c1ccccn1", "activation": "-0.02%"}
{"smiles": "COCCNC(=O)c1ccc(-n2c(SCc3cccnc3)nc3ccccc3c2=O)cc1", "activation": "1.25%"}
{"smiles": "CNS(=O)(=O)c1ccc(NC(=O)C2CC(=O)N(c3ccc(Cl)cc3)C2)cc1", "note": "(stereo not drawn)", "activation": "-4.58%"}
